Assay results: PubChem BioAssay AID1159580 (chemical genetic matrix, 2015)
Values joined by “and” are separate entries in the source; they are usually repeats but may differ in a detail not shown here. Identical values can stand only once. The whole screen tested about 5,500 compounds, of which about 2,000 (36%) were called active. Not shown: some 18% with an inconclusive outcome. Cut-off read from the data, not from the text of the source: active = normalized growth mostly below about 0.91 (no sharp cut-off); inconclusive = no clear call, values can overlap the other calls; inactive = mostly above about 0.92. This is one part of the list.

Assay: chemical genetic growth profiling, strain panel (AID 1159580);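 note: tested at 20 µM; growth read once vehicle control cultures reached saturation at 30 °C; 1 = growth at the plate median or of vehicle wells; lower values mean less growth of the strain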
Details: S. cerevisiae deletion strains, growth OD

Measured: normalized growth

Cc1cc(O)c(C)c(O)c1C(=O)O
inactive: locus YAL021C, strain ccr4, stronger effect = lower value 0.989 | locus YAL026C, strain drs2, stronger effect = lower value 0.979 | locus YAL030W, strain snc1, stronger effect = lower value 0.999 | locus YBL061C, strain skt5, stronger effect = lower value 0.989 | locus YBR009C, strain hhf1, stronger effect = lower value 0.97 | locus YBR021W, strain FUR4, stronger effect = lower value 0.986 | locus YBR023C, strain chs3, stronger effect = lower value 0.981 | locus YBR171W, strain sec66, stronger effect = lower value 0.99 | locus YBR229C, strain ROT2, stronger effect = lower value 0.993 | locus YBR231C, strain swc5, stronger effect = lower value 0.992 | locus YBR279W, strain paf1, stronger effect = lower value 0.984 | locus YCL011C, strain gbp2, stronger effect = lower value 0.991 | locus YCL016C, strain dcc1, stronger effect = lower value 0.99 | locus YCL029C, strain bik1, stronger effect = lower value 0.976 | locus YCL061C, strain MRC1, stronger effect = lower value 1.01 | locus YCL069W, strain vba3, stronger effect = lower value 0.995 | locus YCR088W, strain abp1, stronger effect = lower value 0.988 | locus YDL005C, strain med2, stronger effect = lower value 0.984 | locus YDL035C, strain GPR1, stronger effect = lower value 1.03 | locus YDL040C, strain nat1, stronger effect = lower value 0.99 | locus YDL074C, strain BRE1, stronger effect = lower value 1.06 | locus YDL101C, strain DUN1, stronger effect = lower value 0.986 | locus YDL134C, strain PPH21, stronger effect = lower value 0.978 | locus YDL185W, strain tfp1, stronger effect = lower value 0.964 | locus YDL192W, strain arf1, stronger effect = lower value 0.997 | locus YDR001C, strain nth1, stronger effect = lower value 0.981 | locus YDR069C, strain doa4, stronger effect = lower value 0.956 | locus YDR101C, strain arx1, stronger effect = lower value 1.04 | locus YDR137W, strain rgp1, stronger effect = lower value 0.899 | locus YDR159W, strain sac3, stronger effect = lower value 0.983 | locus YDR162C, strain NBP2, stronger effect = lower value 1.03 | locus YDR195W, strain ref2 0.977 | locus YDR297W, strain sur2, stronger effect = lower value 0.986 | locus YDR318W, strain mcm21, stronger effect = lower value 0.979 | locus YDR334W, strain swr1, stronger effect = lower value 0.975 | locus YDR335W, strain msn5, stronger effect = lower value 0.985 | locus YDR388W, stronger effect = lower value 1 | locus YDR392W, strain spt3, stronger effect = lower value 0.931 | locus YDR502C, strain sam2, stronger effect = lower value 0.98 | locus YEL003W, strain gim4, stronger effect = lower value 0.978 | locus YEL037C, strain rad23, stronger effect = lower value 0.976 | locus YEL061C, strain CIN8 (second series), stronger effect = lower value 0.979 | locus YEL061C, strain CIN8, stronger effect = lower value 1 | locus YER015W, strain faa2, stronger effect = lower value 0.987 | locus YER016W, strain bim1, stronger effect = lower value 0.991 | locus YER110C, stronger effect = lower value 0.984 | locus YER111C, strain swi4, stronger effect = lower value 0.985 | locus YER155C, strain BEM2 (second series), stronger effect = lower value 0.968 | locus YER155C, strain BEM2, stronger effect = lower value 0.988 | locus YER167W, strain BCK2, stronger effect = lower value 1.01 | locus YFR010W, strain ubp6, stronger effect = lower value 0.975 | locus YGL078C, strain dbp3, stronger effect = lower value 0.95 | locus YGL086W, strain mad1, stronger effect = lower value 0.997 | locus YGL167C, strain pmr1, stronger effect = lower value 0.974 | locus YGL173C, strain kem1, stronger effect = lower value 0.984 | locus YGL227W, strain vid30, stronger effect = lower value 0.995 | locus YGL240W, strain doc1, stronger effect = lower value 0.906 | locus YGL248W, strain PDE1, stronger effect = lower value 0.978 | locus YGL253W, strain hxk2, stronger effect = lower value 0.993 | locus YGR078C, strain PAC10, stronger effect = lower value 0.976 | locus YGR135W, strain pre9, stronger effect = lower value 0.925 | locus YGR252W, strain gcn5, stronger effect = lower value 0.926 | locus YHR013C, strain ard1, stronger effect = lower value 0.954 | locus YHR027C, strain rpn1, stronger effect = lower value 0.997 | locus YHR030C, strain SLT2, stronger effect = lower value 1.04 | locus YHR079C, strain IRE1 (second series), stronger effect = lower value 0.993 | locus YHR079C, strain IRE1, stronger effect = lower value 1.02 | locus YHR094C, strain hxt1, stronger effect = lower value 0.981 | locus YHR129C, strain ARP1, stronger effect = lower value 1.01 | locus YHR142W, strain chs7, stronger effect = lower value 1.02 | locus YHR200W, strain rpn10, stronger effect = lower value 0.96 | locus YIL066C, strain RNR3, stronger effect = lower value 1.01 | locus YIL073C, strain SPO22, stronger effect = lower value 0.806 | locus YIL125W, strain kgd1, stronger effect = lower value 1 | locus YIR030C, strain dcg1, stronger effect = lower value 0.989 | locus YJL092W, strain hpr5, stronger effect = lower value 1 | locus YJL095W, strain BCK1 (second series), stronger effect = lower value 1 | locus YJL095W, strain BCK1, stronger effect = lower value 0.988 and 1.05 | locus YJL115W, strain asf1, stronger effect = lower value 0.983 | locus YJL129C, strain trk1, stronger effect = lower value 0.995 | locus YJL134W, strain LCB3, stronger effect = lower value 1 | locus YJL154C, strain vps35, stronger effect = lower value 0.986 | locus YJL164C, strain tpk1, stronger effect = lower value 1.01 | locus YJL166W, strain qcr8, stronger effect = lower value 0.961 | locus YJL168C, strain set2, stronger effect = lower value 0.982 | locus YJL187C, strain SWE1 (second series), stronger effect = lower value 0.985 | locus YJL187C, strain SWE1, stronger effect = lower value 0.992
